{"source": "paper PMC12136788", "binders": {"B1": {"name": "chr10:16593140:16593241:-|3pUTR|ENSG00000148484|unk|total|mutant (ssRNA)", "RNA": "GGGAGUUCUACAGUCCGACGAUCUUAUUUUUCUUUUCACUCUCUUUCUAAUGCUUCCCACCUUACCUUUCCGAUUCUUUUGCCCGGUGGGAGAUUGUUAUAAGGUCUUUAAACCAUUUCCAUUUGUUUCUUUAACAUUACCAACAACAGAGGAUUGAGCAUCA"}, "B2": {"name": "chr5:72207278:72207408:+|3pUTR|ENSG00000131711|msi1_unk|FALSE|overlapping (ssRNA)", "RNA": "GGGAGUUCUACAGUCCGACGAUCAGAGAACAAUGACCUCAUUUUAUUUUCUAUGUUAGUUAUUUAUUUCAAAAUUAACAUUUUAGUUGAUUUUUGUCUGAUAAGUCUAUGUUUUGCACUGCUAACUAUGAUGAGGGUUUAAAACAACAGAGGAUUGAGCAUCA"}, "B3": {"name": "chr7:137014887:137014989:+|CDS|ENSG00000181072|unk|FALSE|unique (ssRNA)", "RNA": "GGGAGUUCUACAGUCCGACGAUCGCUACUUGGCUACUGAUUAGAGAACGCAAAAUGAAUAACUCAACAAACUCCUCUAACAAUAGCCUGGCUCUUACAAGUCCUUAUAAGACAUUUGAAGUGGUGUUUAUUGUCCUGGUGGCUCAACAGAGGAUUGAGCAUCA"}, "B4": {"name": "chr1:204554719:204554820:+|3pUTR|ENSG00000198625|unk|FALSE|unique (ssRNA)", "RNA": "GGGAGUUCUACAGUCCGACGAUCAAGUACUUUCUUUUGACAGAAAUUUUCAUUCUGCUUGCCAUUGCUAUAUUCUCCCUUUAUAGGAGCCAUUGGAUUUCUUUCCUUUUGUGGGAAAUGUCCCAUUAGCAUUUUCAGAUCUUUCAACAGAGGAUUGAGCAUCA"}, "B5": {"name": "chrX:120258281:120258382:+|3pUTR|ENSG00000177485|msi1|FALSE|bound_elsewhere (ssRNA)", "RNA": "GGGAGUUCUACAGUCCGACGAUCUGUACAAUCUUCCCUGUCAUGACUUUAAGUUCUACUUUUCAUUAACCAUGGCCUGAUAUUAGUUCUUAGAGCUUCUUGUGGCAAAAAUAAAAUGAUUUAAUUCUGAUGUUUGAGUGCGUGCAACAGAGGAUUGAGCAUCA"}, "B6": {"name": "chr8:41263181:41263319:-|3pUTR|ENSG00000104332|msi1|total|mutant (ssRNA)", "RNA": "GGGAGUUCUACAGUCCGACGAUCCUUAAGUGAUUUGCCUGUAAUUUUGGAUGAUUAAAAAAUGUGUAUAUAUAUCCGCUAAUCCGAAAUAUUCUACUUCUCUGUUGUCAAACUGAAAUUCAGAGCAAGUUCCUGAGUGCGUGGCAACAGAGGAUUGAGCAUCA"}, "B7": {"name": "chr6:117694021:117694122:+|CDS|ENSG00000153989|msi1|FALSE|unique (ssRNA)", "RNA": "GGGAGUUCUACAGUCCGACGAUCGCUGUCUCCGGAAGAUGGAAAAGCAGAUAUUGUAAGAGCUGCUCAGGACUUUUGCCAGUUAGUAGCCCAGAAGCAAAAGAGACCCACAGAUUUGGAUGUAGAUACGUUAGCCAGUUUACUCAACAGAGGAUUGAGCAUCA"}, "B8": {"name": "chr8:41263181:41263319:-|3pUTR|ENSG00000104332|msi1|FALSE|unique (ssRNA)", "RNA": "B6 RNA with C75U, C76A, C83U, C84A"}, "B9": {"name": "chr10:17237356:17237519:+|3pUTR|ENSG00000026025|msi1_unk|total|mutant (ssRNA)", "RNA": "GGGAGUUCUACAGUCCGACGAUCAGACCGAUUUGGAACCGGAAUAAGCUCCCGUUCUUAACAACCGACACUCCUACAAGAUUCCGAAAAAAGUUUACAACAUAAUCCCGUUUACAGAAAAAUCUUGUGCCCGAAUACUUUUUACAACAGAGGAUUGAGCAUCA"}, "B10": {"name": "chr10:17237356:17237519:+|3pUTR|ENSG00000026025|msi1_unk|FALSE|overlapping (ssRNA)", "RNA": "GGGAGUUCUACAGUCCGACGAUCAGAUAGAUUUGGAAUAGGAAUAAGCUCUAGUUCUUAACAACCGACACUCCUACAAGAUUUAGAAAAAAGUUUACAACAUAAUCUAGUUUACAGAAAAAUCUUGUGCUAGAAUACUUUUUACAACAGAGGAUUGAGCAUCA"}, "B11": {"name": "chr6:117694021:117694122:+|CDS|ENSG00000153989|msi1|total|mutant (ssRNA)", "RNA": "B7 RNA with U83C, A84C, U86C, A87C, U122C, A123C, U131C, A132C"}, "B12": {"name": "chr12:76028832:76028933:-|3pUTR|ENSG00000139289|msi1|FALSE|unique (ssRNA)", "RNA": "GGGAGUUCUACAGUCCGACGAUCAAAGGAAAAGACUGGAUAAACACAGGAUUUUCAGUAAGAAAACAACCCCAGUCUUGUCUUAGAAGCCACUUGUUGAGGAGUCUGUUGGGGGAAAAAAGAGGAUAUGCUUUUAAAGGUAGACAACAGAGGAUUGAGCAUCA"}, "B13": {"name": "chr6:105096826:105097152:-|3pUTR|ENSG00000112276|msi1|FALSE|unique (ssRNA)", "RNA": "GGGAGUUCUACAGUCCGACGAUCACUUGCAACCUAGUUUUAAAAUACAUGAGGAUUUUAUGAAAGCUUUAUACAGACAUUUAUAGGAAACUCAUUCUUUGAUUUUAGGUGCCAUUUAAAUUGAUAACACUUACUUUAUAAAAACAACAGAGGAUUGAGCAUCA"}}, "note": "Positions count from the first letter of the chain named. The full ranking holds about 5,800 sequences; the median of “enrichment r” is about 0.54, and the highest 2% start at about 16. Many of the other results were omitted from the sample, so the highest values are more common in it than they were.", "data": [{"biological_target": "MSI1 full-length (mouse, UniProt Q61474 1-362)", "sequence (Q61474 whole entry)": "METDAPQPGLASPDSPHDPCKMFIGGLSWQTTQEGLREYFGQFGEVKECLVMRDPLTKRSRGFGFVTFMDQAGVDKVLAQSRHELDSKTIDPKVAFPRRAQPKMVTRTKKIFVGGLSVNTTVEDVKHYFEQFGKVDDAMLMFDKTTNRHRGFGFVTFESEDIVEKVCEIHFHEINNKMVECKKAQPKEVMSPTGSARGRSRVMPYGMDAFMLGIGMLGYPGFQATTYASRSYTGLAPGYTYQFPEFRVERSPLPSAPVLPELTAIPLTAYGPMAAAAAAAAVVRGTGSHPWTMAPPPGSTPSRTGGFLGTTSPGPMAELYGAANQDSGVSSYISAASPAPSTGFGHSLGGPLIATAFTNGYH", "assay": "nsRBNS (natural sequence RNA bind-n-seq); RBNS binding buffer (assumed for nsRBNS): 25 mM Tris pH 7.5, 150 mM KCl, 3 mM MgCl2, 0.01% Triton X-100, 500 ug/ml BSA, 20 U/ml SUPERase-In, 4 C; UNK is unkempt and MSI1 is Musashi-1; names of the RNAs are library labels; protein concentration not given here; high values mean tight binding", "units": {"binding signal": "enrichment R"}, "values": [{"binder": "B1", "binding signal": 1.23}, {"binder": "B2", "binding signal": 1.11}, {"binder": "B3", "binding signal": 0.188}, {"binder": "B4", "binding signal": 0.583}, {"binder": "B5", "binding signal": 0.662}, {"binder": "B6", "binding signal": 0.429}, {"binder": "B7", "binding signal": 17.5}, {"binder": "B8", "binding signal": 21.3}, {"binder": "B9", "binding signal": 0.307}, {"binder": "B10", "binding signal": 20.9}, {"binder": "B11", "binding signal": 0.409}, {"binder": "B12", "binding signal": 0.854}, {"binder": "B13", "binding signal": 1.13}]}]}
